Source: PubChem BioAssay AID1508600 (Functional Genomics Laboratory (NCATS/FGL), 2020)
Hit rate of the full screen: of about 53,000 sequences, about 3,700 (7%) were called active. This excerpt belongs to a sample that is enriched for actives. Values without a mark were called inactive.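 How the source made its calls: active means gene knockdowns whose robust z-score for IL-1 alpha signal is at least 2 or at most -2, so actives lie on both sides; inactive means the rest.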

Assay: Components of the Cytosolic LPS Sensing Pathway: Gene Identification via Genome-wide siRNA Screen;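 further: robust z of the log signal after scaling to non-targeting control siRNA wells of the plate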
Conditions: RAW264.7 macrophages, IL-1a HTRF, actives lie on both sides, screened at 100 nM (by protocol), cells primed 5 h with Pam3CSK4 first
Outline: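 Read-out: IL-1a HTRF on supernatant, divided by plate negative-control median ×100, log-transformed and converted to robust z-score. Cells were RAW264.7 given 100 nM siRNA, Pam3CSK4-primed 5 hours, then LipidA-transfected 24 hour.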

| Sequence | z-score |
| --- | --- |
| GGGAAACGUGAAUUAGUAATT against 1110051M20Rik | -1.23 |
| GGUGUAUAGCUGUUGUGGGTT against Dennd2d | -1.41 |
| CCAUCCGUAACAUCGACUGTT against Mboat7 | -0.293 |
| GCCCAGUUUGUCACAAAGCTT against Sorl1 | -0.276 |
| CGGUACAGGGUAAAGGACATT against Prss41 | 0.00568 |
| GGCGCAAGUUUGAUUUUGATT against Gigyf1 | 1.23 |
| GGACCACUCCAAGAGUUCUTT against Ncapd3 | 2.88 (active) |
| CGUUGGAUCUUGAUAAAACTT against Lpar2 | 0.179 |
| GCUGAAAUAUGUGAGAGCATT against Sdcbp | 0.016 |
| GGACAAAGAGGCAAUGGGATT against Dnajb9 | 1.08 |
| GCCGUGCAAAGUUUAUUCATT against Nme8 | 1.06 |
| GGGAUCAGGCCAUUUCCAUTT against Vav2 | 2.26 (active) |
| GCCUGAAAUCAACUCCACCTT against F2 | 2.21 (active) |
| GGAAAUACGGCAGAACCCUTT against Kcnk9 | -2.54 (active) |
| GGUUGACAACACAUCUGCUTT against Ugt2b34 | -0.766 |
| GGUUUAUGCAAUGAAGCUUTT against Rock2 | -0.0928 |
| CCUAGUCCUGAUUUAUCAGTT against Ddx39b | -2.02 (active) |
| GGCCCAAGAUUUCAAUUAGTT against 9130230L23Rik | -0.0833 |
| GGGACCUUGAUCAAAACCUTT against Gp5 | -0.215 |
| GCUGCUUUAGCUUAGUUUUTT against Vwa7 | 0.457 |
| CCUUUGAUUCACAAUGGUUTT against Smad4 | -0.0886 |
| GGCUAUCUACAAAAUGGUGTT against Vsnl1 | -1.31 |

| Sequence | z-score |
| --- | --- |
| GGUGCAGAAGCUCAAGUUCTT against Cpne2 | 2.44 (active) |
| GCUAUUAAUAUCCUGGUCCTT against Slc7a2 | -0.543 |
| GGACUCCUACAUGAUUGCUTT against Slc52a2 | -0.362 |
| GGUGGAAUUGAAGAGUUCATT against Rcor3 | 0.24 |
| GUUAUCAGGAAGGAAAGCCTT against Sdhaf4 | 0.248 |
| GGAUACAGUUAAGAGAUAUTT against Xpr1 | -1.34 |
| GGCAAUUCUCUGUAUCCACTT against Cyp2d34 | -0.358 |
| GGAGUGACAAAAAUGUCGGTT against Snx13 | -0.56 |
| GGUACUUCUCAUGGAUAAATT against Vps45 | -0.234 |
| GGCCUUAAAGAAACACAAGTT against Hnrnph2 | 2.3 (active) |
| GGAUUCCUCUAACACAUUUTT against Keg1 | 2.07 (active) |
| CCAUCUACAAACUUUGGCCTT against Sacs | 0.669 |
| CCUACCACAACAUGUAUCCTT against S100a11 | 2.25 (active) |
| GCUCUCUAUAGGAUAAUGGTT against Vwa5b2 | -1.86 |
| GCGAACGAGACACUUCAAUTT against Pla2g4a | 1.51 |
| CCACAAAGAAUGCAUUACUTT against Eml3 | -0.912 |
| GGCACAAGAGCAAAGGCUUTT against Gmppb | -0.575 |
| CCUUCAGUGGUUUGAACCGTT against Dnd1 | 2.59 (active) |
| GGAGGCCUUGUACUUACACTT against Rspo1 | 1.26 |
| GGAGUUUGGGAACACUUUGTT against Apoc1 | 0.617 |
| GCAACUCAGCUGUUGUGAGTT against Ifitm2 | 2.99 (active) |
| CGCUAUGAGGCAGCUAAUUTT against Psma6 | -2.27 (active) |

| Sequence | z-score |
| --- | --- |
| CCCACUGCCAAGUACAAUGTT against Dmwd | 1.44 |
| GGAAUAUGACUACAUGAAATT against Calu | -0.0124 |
| CGGAACCAUAGGGAAUCAGTT against Cmc2 | 2.04 (active) |
| GGAGUUGCCAUGCUCAACATT against Olfr808 | 0.193 |
| GCUGGCAGUUUGUAAGUAGTT against Faxc | -0.653 |
| GGAGAAGGAGCAGAUUAAATT against Krt8 | 2.07 (active) |
| GGACAAUUGAAUACCUAGATT against Hadha | 0.151 |
| GCCCAAAAAGUGCUUGCUGTT against Tmem215 | -1.76 |
| CGUACAACCUCAAGGUUCUTT against Lag3 | -1.68 |
| GGCUACCGAGACAAUGCUUTT against Pcmtd1 | 0.232 |
| GGCUAUGUUCACCUGUGGATT against Kbtbd12 | -2.66 (active) |
| CCGCCUAGCUGAUCUUGUGTT against Aldh1b1 | -0.495 |
| GGAUGUGAAUGAGUGUGAGTT against Fbln7 | 0.368 |
| CCUGAUGGAUGAUGAAUCATT against Trap1a | -1.42 |
| GGCUAUUGUUGGUAGAACUTT against Dek | 0.441 |
| GCAUCAUGAGUCCCAUUCUTT against Olfr385 | -0.276 |
| CGGUUACAGGUGAAAUCCUTT against Sval1 | -1.36 |
| CCUUGAGAAAGCUCCAGUUTT against Cldn9 | 0.0773 |
| GGCAAAAAUGAGAAAGAGATT against Hebp2 | -0.643 |
| GGUCCACAGUACCACAUAATT against Tespa1 | -3.2 (active) |
| GGCUUCCUCCACUCUUUCCTT against Rhbg | -1.81 |
| GCCAGCAUAAAUAUACUUUTT against Apol10a | -0.0597 |

| Sequence | z-score |
| --- | --- |
| GGGUCUGCUACAUCUUCGGTT against Ino80e | 2.27 (active) |
| GGUAGAGGAUCUCUCUAAATT against Fbxo44 | -0.444 |
| GGAGCUCAUUAGCAAAUAUTT against Olfm5 | -0.859 |
| CCACUUUCACAUGAAGUUATT against Eif2s3x | -0.7 |
| GGUACCUAGGAUGCUCUCATT against Ift140 | -2.23 (active) |
| GGUCAACCUUGAACUAAUATT against Dhx57 | 0.452 |
| GGUAGCGAUGUUUUCUUAUTT against Nt5dc3 | 1.66 |
| CGUGGCUCACAAUAAAUGCTT against Cfd | 0.385 |
| GGAGCUGAACCUGAGCUAUTT against Tlr9 | -0.341 |
| GGCCUAUCAAAAUUCAGUUTT against Rbm7 | 1.17 |
| GGAAGGUGAUGAAUCAGCCTT against Wwtr1 | -2.74 (active) |
| GGUUGUAAAGGAAGAGAAGTT against Lyve1 | 0.397 |
| GGAGAAGAACGAGAAACGUTT against Nyap2 | 0.904 |
| GGAAGAAGCAACCACAUUCTT against Evl | 0.898 |
| GGUGGUUCACAAAUACUGUTT against Agtpbp1 | 0.264 |
| GCCGAUUGUCCUAUCUCCATT against Spg7 | 1.63 |
| GCAUGGACAGUUAUGUAUATT against Slc5a6 | -0.207 |
| GCAUGAUGAUGGAGACCGATT against Sox1 | -1.06 |
| GGAACUCCAACAGGACUUUTT against Slc26a9 | -0.565 |
| GGUUUUCACCAUAUGCAGCTT against Zfp353-ps | 0.267 |
| GCUAAUAACUGUUCACAUATT against Magi1 | 1.97 |
| GCACAGGUGAGCUCUUUGATT against Nudt10 | -1.12 |

| Sequence | z-score |
| --- | --- |
| GGAAGUCCUAUGAUUAAACTT against Zfand1 | -0.633 |
| CCUCUUCUGCGCGGAUUUGTT against Ffar4 | 0.708 |
| GGAAAAUCUUGACUUCAUCTT against Cbwd1 | -0.316 |
| GCCUUUCUCGCUACUUAGUTT against Cltc | 2.83 (active) |
| GGUAUUAGCAAUUUUCUGGTT against Olfr619 | -0.681 |
| GGACCCAAGAAGAUGACGUTT against 0610010K14Rik | -0.694 |
| CGAUUCCGUCAAAUUAAAGTT against Catsper2 | 0.156 |
| GGUUCCACUAAUCUUUUUATT against Mark3 | 0.696 |
| GGACGACUGGAAGUUUUCUTT against 5830411N06Rik | 3.95 (active) |
| GCCCGGAAUAUAUAGCCCUTT against Hdac10 | -0.706 |
| GCAGUUCUGGUUCUGUCUGTT against Nudcd3 | -0.203 |
| GCUCCUGAUCAAAUAAAGUTT against Ldhb | 0.279 |
| GGAAGAUGAAAGUUCCAUATT against Ankar | 1.17 |
| GGAACAAUUGAUAAGACGATT against Guf1 | 0.237 |
| GCACAGCGGUAAACAAAAUTT against Ywhaz | -0.00575 |
| GGCUUUGCUGAAUGUCUCATT against Nrn1l | 0.443 |
| GGGCCAGCAUGUUAUCUGUTT against Kat8 | -0.8 |
| GGAAGUAAAAACAUACCUUTT against Chac2 | 2.02 (active) |
| CGUGUCAGAACUCGAUCUUTT against Tbcel | -0.549 |
| GGAGCAACUACAAACAUCUTT against Acss2 | 2.35 (active) |
